The values below come from PubChem BioAssay (NCI).

Test [1] is described as follows: NCI Yeast Anticancer Drug Screen. Data for the rad50 strain (AID 155).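 Further: 0% = growth of vehicle-only cultures of the same strain.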 Conditions: S. cerevisiae rad50 strain growth inhibition, stronger effect = higher value. A digest of the protocol:
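Compounds were tested on a yeast strain with an engineered DNA damage repair alteration; the reported value is growth inhibition normalised to vehicle treatment.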

Test [2] in a line: NCI Yeast Anticancer Drug Screen. Data for the mec2-1 strain (AID 157). Conditions: S. cerevisiae mec2-1 strain, stronger effect = higher value. A digest of the protocol: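 Cells of the genetically defined mec2-1 yeast strain are incubated with test compound. Inhibition of growth is calculated against vehicle-treated controls.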
Test [3] is described as follows: NCI Yeast Anticancer Drug Screen. Data for the sgs1 mgt1 strain (AID 161).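 Further: 0% = growth of cultures given vehicle only.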 As to conditions: S. cerevisiae sgs1 mgt1 strain, stronger effect = higher value. A digest of the protocol:
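Genetically altered yeast, compound exposure, growth inhibition relative to vehicle.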

Test [4] can be described thus: NCI Yeast Anticancer Drug Screen. Data for the cln2 rad14 strain (AID 165).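 Further: 0% = growth equal to vehicle treated cultures.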 Conditions: S. cerevisiae cln2 rad14 strain, stronger effect = higher value. A digest of the protocol:
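The screen exposed genetically defined yeast (cln2 rad14) to test compounds and scored growth inhibition relative to vehicle-treated controls.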

Test [5] can be described thus: NCI Yeast Anticancer Drug Screen. Data for the bub3 strain (AID 167). Conditions: S. cerevisiae bub3 mutant strain, stronger effect = higher value. A digest of the protocol: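 Growth of a checkpoint-deficient yeast mutant is measured after compound exposure. Values represent inhibition relative to vehicle.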
Test [6] in a line: NCI Yeast Anticancer Drug Screen. Data for the mlh1 rad18 strain (AID 175). Conditions: S. cerevisiae mlh1 rad18 strain growth inhibition, stronger effect = higher value. A digest of the protocol:
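Compound-treated yeast growth, normalised to vehicle controls. Strain bears defined DNA repair mutations.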

[7] abbreviates: at 5.0 µM (retest, dose inferred, filed as 0.5).
Where [8] appears, read: at 50.0 µM (retest, dose inferred, filed as 5.0).

The panel holds about 79,000 compounds, 15% with a hit somewhere; the sample as a whole holds those more often. Unmarked numbers belong to inactive results. The source made the active and inactive calls. No stated cut-off is given here; in the data, active means growth inhibition above about 70%; inactive means the rest.

Take `CCOc1nc(N)nc(C)c1N=Nc1ccc(Cl)cc1`: the growth inhibition in test [1] (setting [7]) was 16%; in test [1] (setting [8]), 76% (active); in test [1] (at 50.0 µM), 95.5% (active); in test [2] (setting [7]), 4%; in test [2] (setting [8]), 58%; in test [2] (at 50.0 µM), 67.7%. Besides, the growth inhibition in test [3] (setting [7]) was 14%; in test [3] (setting [8]) it was 75% (active); in test [3] (at 50.0 µM), 91.9% (active); in test [4] (setting [7]) it was -5%; in test [4] (setting [8]) it was 35%; in test [4] (at 50.0 µM), 74.8% (active). In addition, the growth inhibition was -1% in test [5] (setting [7]); 19% in test [5] (setting [8]); 97.3% (active) in test [5] (at 50.0 µM); 25% in test [6] (setting [7]); 88% (active) in test [6] (setting [8]); 89.6% (active) in test [6] (at 50.0 µM).
For `Cc1ccc(C2(O)CC(c3ccc([N+](=O)[O-])o3)=NN2C(=O)COc2ccc(Cl)cc2)cc1` (stereo not given), the growth inhibition in test [1] (setting [7]) was 46%; in test [1] (setting [8]) it was 46%; in test [1] (at 50.0 µM), 6.1%; in test [2] (setting [7]), 29%; in test [2] (setting [8]), 29%; in test [2] (at 50.0 µM), 51.9%. Moreover, the growth inhibition was 39% in test [3] (setting [7]); 39% in test [3] (setting [8]); 52.6% in test [3] (at 50.0 µM); 11% in test [4] (setting [7]); 11% in test [4] (setting [8]); 70.3% (active) in test [4] (at 50.0 µM). For the same compound, the growth inhibition in test [5] (setting [7]) is 10%; in test [5] (setting [8]), 10%; in test [5] (at 50.0 µM), 37.6%; in test [6] (setting [7]) it was 43%; in test [6] (setting [8]), 43%; in test [6] (at 50.0 µM), 34.3%.
As to `COc1ccc(C2Cc3cc(OC)ccc3C2=O)cc1` (stereo not given), the growth inhibition in test [1] (setting [7]) was 13%; in test [1] (setting [8]), 94% (active); in test [1] (at 50.0 µM), 45.5%; in test [2] (setting [7]) it was 9%; in test [2] (setting [8]), 98% (active); in test [2] (at 50.0 µM) it was 29.4%. Further, the growth inhibition in test [3] (setting [7]) was 17%; in test [3] (setting [8]) it was 95% (active); in test [3] (at 50.0 µM) it was 56.5%; in test [4] (setting [7]) it was 19%; in test [4] (setting [8]), 95% (active); in test [4] (at 50.0 µM) it was 23.6%. Besides, the growth inhibition in test [5] (setting [7]) is 32%; in test [5] (setting [8]), 97% (active); in test [5] (at 50.0 µM), 96% (active); in test [6] (setting [7]), 10%; in test [6] (setting [8]), 97% (active); in test [6] (at 50.0 µM) it was 57.4%.
For the compound `CCC[N+]1=C(/C=C/c2cc(C)c3cccnc3c2O)C(C)(C)c2ccccc21`, the growth inhibition is 12% in test [1] (setting [7]); 94% (active) in test [1] (setting [8]); 93.7% (active) in test [1] (at 50.0 µM); 27% in test [2] (setting [7]); 95% (active) in test [2] (setting [8]); 90.3% (active) in test [2] (at 50.0 µM). In addition, the growth inhibition in test [3] (setting [7]) is 7%; in test [3] (setting [8]) it was 93% (active); in test [3] (at 50.0 µM), 86.5% (active); in test [4] (setting [7]) it was -7%; in test [4] (setting [8]), 90% (active); in test [4] (at 50.0 µM), 81.8% (active). Further, the growth inhibition in test [5] (setting [7]) was 4%; in test [5] (setting [8]), 93% (active); in test [5] (at 50.0 µM), 92% (active); in test [6] (setting [7]) it was 19%; in test [6] (setting [8]), 93% (active); in test [6] (at 50.0 µM) it was 93% (active).
For `COc1ccc(C2CC(=O)CC(=O)C2)cc1`, the growth inhibition is -6% in test [1] (setting [7]); -23% in test [1] (setting [8]); 65.2% in test [1] (at 50.0 µM); 5% in test [2] (setting [7]); -8% in test [2] (setting [8]); 10.1% in test [2] (at 50.0 µM). Besides, the growth inhibition in test [3] (setting [7]) is -7%; in test [3] (setting [8]), 2%; in test [3] (at 50.0 µM), 32.5%; in test [4] (setting [7]) it was -64%; in test [4] (setting [8]), -20%; in test [4] (at 50.0 µM), -3.35%. The growth inhibition in test [5] (setting [7]) is -25%; in test [5] (setting [8]), -15%; in test [5] (at 50.0 µM), 16%; in test [6] (setting [7]) it was -12%; in test [6] (setting [8]) it was 0%; in test [6] (at 50.0 µM) it was 55.5%.
As for `O=C1/C(=C\c2ccccc2)C(NC2CCCCC2)c2ccccc21` (stereo not given), the growth inhibition is 73% (active) in test [1] (setting [7]); 99% (active) in test [1] (setting [8]); 99.6% (active) in test [1] (at 50.0 µM); 43% in test [2] (setting [7]); 99% (active) in test [2] (setting [8]); 99.7% (active) in test [2] (at 50.0 µM). The growth inhibition is 65% in test [3] (setting [7]); 98% (active) in test [3] (setting [8]); 99.7% (active) in test [3] (at 50.0 µM); 37% in test [4] (setting [7]); 100% (active) in test [4] (setting [8]); 99.5% (active) in test [4] (at 50.0 µM). Also, the growth inhibition in test [5] (setting [7]) is 75% (active); in test [5] (setting [8]) it was 99% (active); in test [5] (at 50.0 µM), 99.5% (active); in test [6] (setting [7]), 74% (active); in test [6] (setting [8]), 99% (active); in test [6] (at 50.0 µM), 99.5% (active).
`c1ccc2c(Nc3ccc(Oc4ccc(Nc5c6ccccc6nc6ccccc56)cc4)cc3)c3ccccc3nc2c1`: the growth inhibition in test [1] (setting [7]) was 50%; in test [1] (setting [8]), 99% (active); in test [1] (at 50.0 µM) it was 82.8% (active); in test [2] (setting [7]) it was 8%; in test [2] (setting [8]) it was 100% (active); in test [2] (at 50.0 µM), 6.6%. In addition, the growth inhibition in test [3] (setting [7]) was 31%; in test [3] (setting [8]) it was 99% (active); in test [3] (at 50.0 µM), -22.9%; in test [4] (setting [7]), 6%; in test [4] (setting [8]) it was 99% (active); in test [4] (at 50.0 µM) it was 6.45%. Further, the growth inhibition in test [5] (setting [7]) was 10%; in test [5] (setting [8]), 99% (active); in test [5] (at 50.0 µM), -1.8%; in test [6] (setting [7]), 20%; in test [6] (setting [8]) it was 99% (active); in test [6] (at 50.0 µM) it was 10.3%.
On to `CCCNC(=O)c1cc2ccccc2cc1C(=O)OC`, for which the growth inhibition is 59% in test [1] (setting [7]); 90% (active) in test [1] (setting [8]); 86% (active) in test [1] (at 50.0 µM); 48% in test [2] (setting [7]); 90% (active) in test [2] (setting [8]); 88.5% (active) in test [2] (at 50.0 µM). The growth inhibition in test [3] (setting [7]) was 51%; in test [3] (setting [8]), 95% (active); in test [3] (at 50.0 µM), 81.9% (active); in test [4] (setting [7]) it was 49%; in test [4] (setting [8]) it was 74% (active); in test [4] (at 50.0 µM) it was 81.1% (active). The growth inhibition in test [5] (setting [7]) was 68%; in test [5] (setting [8]) it was 94% (active); in test [5] (at 50.0 µM) it was 88.3% (active); in test [6] (setting [7]), 65%; in test [6] (setting [8]), 94% (active); in test [6] (at 50.0 µM), 86.2% (active).
On to `O=c1c2cnccc2cc2c3ccccc3ccn12`, for which the growth inhibition in test [1] (setting [7]) is 47%; in test [1] (setting [8]), 93% (active); in test [1] (at 50.0 µM) it was 91.8% (active); in test [2] (setting [7]), 12%; in test [2] (setting [8]) it was 58%; in test [2] (at 50.0 µM), 41.5%. Further, the growth inhibition in test [3] (setting [7]) was 9%; in test [3] (setting [8]) it was 64%; in test [3] (at 50.0 µM) it was 6.75%; in test [4] (setting [7]) it was 3%; in test [4] (setting [8]), 42%; in test [4] (at 50.0 µM), 74.8% (active). In addition, the growth inhibition in test [5] (setting [7]) is 5%; in test [5] (setting [8]), 37%; in test [5] (at 50.0 µM) it was 2.45%; in test [6] (setting [7]) it was 26%; in test [6] (setting [8]), 87% (active); in test [6] (at 50.0 µM) it was 64%.
Regarding `O=C(O)/C=C/C(=O)Nc1cccc2ccccc12`, the growth inhibition was 40% in test [1] (setting [7]); 40% in test [1] (setting [8]); 6.35% in test [1] (at 50.0 µM); 44% in test [2] (setting [7]); 49% in test [2] (setting [8]); 35.9% in test [2] (at 50.0 µM). Moreover, the growth inhibition in test [3] (setting [7]) is 21%; in test [3] (setting [8]), 100% (active); in test [3] (at 50.0 µM), 55.5%; in test [4] (setting [7]) it was 39%; in test [4] (setting [8]), 100% (active); in test [4] (at 50.0 µM) it was 2.25%. Also, the growth inhibition was 64% in test [5] (setting [7]); 100% (active) in test [5] (setting [8]); 55% in test [5] (at 50.0 µM); 26% in test [6] (setting [7]); 44% in test [6] (setting [8]); 16.8% in test [6] (at 50.0 µM).
